Most compounds without a hit are left out; they make up all but 19% or so of the library.
IL1B secr inh: qHTS for Inhibitors of Inflammasome Signaling: IL-1-beta AlphaLISA Primary Screen; 360,000 compounds, 4.7% hits; AID 743279, 2014; activity change, % at 57.5 µM; THP-1 LPS/ATP IL-1B secretion, AlphaLISA, 16 h; active compounds read low; in the data active = activity change below about -50%; inconclusive = mostly about -30% to -49%
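THP-1 cells pretreated 1 hr with compounds (up to 57.5 uM final), then stimulated with LPS (250 ng/mL final) plus ATP (1.25 mM final); secreted IL-1B measured by AlphaLISA after 16 hr, decreased signal indicating inhibition.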
TDP1 cell noCPT: qHTS for Inhibitors of human tyrosyl-DNA phosphodiesterase 1 (TDP1): qHTS in cells in absence of CPT; DT40 Tdp1-/- hTDP1 cells, no CPT, ATP luminescence, 48 h; Potency, µM (top dose mostly 46.2 µM), actives largely listed as inhibitors; 420,000 compounds, 15% hits; AID 686978, 2013; also: nearly all actives have a fitted effect of over 55% in size
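Luminescent ATP content (CellTiter-Glo) served as the growth readout. Knockout chicken DT40 cells expressing human TDP1 were exposed to compounds without camptothecin for a minimum 48 hr at 37 °C.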
ELG1 repair inh: qHTS screen for small molecules that inhibit ELG1-dependent DNA repair in human embryonic kidney (HEK293T) cells expressing luciferase-tagged ELG1. AID 504467, 2011. 330,000 compounds, 2.3% hits. HEK293T ELG1-luciferase reporter, luminescence, 16 h; DNA damage induced by 5-fluorouridine. Potency, µM (top dose mostly 46.1 µM), most hits filed as inhibitors; also: nearly all actives have a fitted effect of over 55% in size
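Quantitative HTS, concentration-response format. 2,000 cells/well co-treated with 5-fluorouridine and compound, 16 hr in 5% CO2 at 37 °C; ONE-Glo luminescence read after 30 min.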
TDP1 inh: qHTS Assay for Inhibitors of Tyrosyl-DNA Phosphodiesterase (TDP1); Tyrosyl-DNA phosphodiesterase 1 (Homo sapiens), Q9NUW8; recombinant TDP1, AlphaScreen DNA substrate cleavage; Potency, µM (doses to about 130 µM), usual class: inhibitors; 350,000 compounds, 0.28% hits; AID 485290, 2010; also: nearly all actives have a fitted effect of over 40% in size
Target sequence (Q9NUW8 whole entry, looked up): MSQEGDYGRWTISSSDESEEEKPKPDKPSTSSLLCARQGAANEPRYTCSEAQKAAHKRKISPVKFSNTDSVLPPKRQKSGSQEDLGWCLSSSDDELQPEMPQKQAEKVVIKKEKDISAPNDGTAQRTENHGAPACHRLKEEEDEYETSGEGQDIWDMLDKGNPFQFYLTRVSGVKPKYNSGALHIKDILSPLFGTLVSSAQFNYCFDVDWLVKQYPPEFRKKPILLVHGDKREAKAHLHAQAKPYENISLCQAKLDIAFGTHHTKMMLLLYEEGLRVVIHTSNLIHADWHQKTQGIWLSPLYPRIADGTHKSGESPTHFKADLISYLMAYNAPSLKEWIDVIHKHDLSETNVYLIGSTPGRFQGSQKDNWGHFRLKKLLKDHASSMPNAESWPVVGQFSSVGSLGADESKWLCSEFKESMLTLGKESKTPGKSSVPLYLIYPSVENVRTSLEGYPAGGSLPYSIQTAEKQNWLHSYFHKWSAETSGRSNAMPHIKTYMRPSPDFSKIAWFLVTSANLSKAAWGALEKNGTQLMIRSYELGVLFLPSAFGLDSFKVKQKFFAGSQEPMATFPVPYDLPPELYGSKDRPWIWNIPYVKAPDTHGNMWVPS
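AlphaScreen read-out: signal falls as enzyme removes the 3' tyrosine-FITC from a 5'-biotinylated DNA oligo (15 nM, 5 min, RT). Enzyme was E. coli-made recombinant Tdp1 at 1 nM, exposed to compound for 15 min beforehand; beads 10 ug/ml, 10 min.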
TDP1 cell CPT: qHTS for Inhibitors of human tyrosyl-DNA phosphodiesterase 1 (TDP1): qHTS in cells in presence of CPT; 420,000 compounds, 12% hits; Potency, µM (top dose mostly 46.2 µM), most hits filed as inhibitors; chicken DT40 Tdp1-/-;hTDP1 cells + 20 nM CPT, ATP luminescence, 48 h; also: nearly all actives have a fitted effect of over 55% in size
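Chicken DT40 Tdp1-/- cells stably complemented with human TDP1 were seeded at 400 cells/well in medium containing 20 nM camptothecin, exposed to pin-transferred compounds, and grown at 37 °C for at least 48 hr. Viability was read as ATP luminescence.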
Giardia kill: Small Molecules that selectively kill Giardia lamblia: qHTS; 340,000 compounds, 0.15% hits; Giardia lamblia trophozoite viability; AID 540267, 2011; activity change, % at 7.66 µM, hits read low; in the data active = activity change below about -80%; inconclusive = between about -30% and that limit;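 also: parasites exposed to compound for two days anaerobically before the ATP read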
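Trophozoite viability was measured as ATP-dependent luminescence, read 15-30 min after reagent addition. Before that, parasites at 100 cells/well were exposed to compounds for 48 h, anaerobically, at 37 deg C.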
A number is an active result; n = inactive; u = inconclusive; x = no result given; [ ] = remark or other dose. Unless noted, calls follow the shape of the dose curve; as a rule, active = well fitted curve in the direction sought with a large enough effect; inconclusive = small, poorly fitted or top-dose-only effect, or another doubt; inactive = no such curve, though single readings can be large; an effect the other way counts as inactive or inconclusive.

SMILES	IL1B secr inh	TDP1 cell noCPT	ELG1 repair inh	TDP1 inh	TDP1 cell CPT	Giardia kill
CC(C)CN1CC(Br)C(=O)NC1=O (stereo unspecified)	n	u	x	x	u	n
O=c1[nH]c2cc3c(cc2cc1C(c1nnnn1Cc1ccccc1)N1CCN2CCCC2C1)OCCO3 (stereo unspecified)	n	18µM	n	n	u	n
CC(C)SC1=NC(C)(C)C=C(/C=C/c2c(Cl)cccc2Cl)N1	-82	u	n	n	u	n
CN(C)/C=C/C(=O)C(F)(F)F	n	n	n	n	n	n
COc1ccc(Cl)cc1C(=O)Nn1cnnc1	n	n	n	x	n	n
Cc1ccc([C@H]2C[C@H](O)[C@@H](n3cc(C4CC4)nn3)CN2Cc2cccs2)cc1	n	12µM	x	x	9.2µM	x
CSC1=C(C#N)C(=O)NC(c2ccc(Cl)cc2)S1 (stereo unspecified)	u	16µM	n	x	u	n
COC(=O)c1ccc(C(=O)OC)c(NC(=O)c2c(-c3ccccc3)c(-c3ccccc3)nn(C)c2=O)c1	x	14.6µM	x	n	u	x
O=C(NN=C1CCCCCC1)c1cc(-c2ccccc2)nc2ccccc12	n	15µM	n	n	16µM	n
Cc1ccc(C)c(Cn2c(C(C)NC(=O)c3ccc(F)cc3)nc3ccccc32)c1 (stereo unspecified)	x	u	x	n	n	x
CCc1cccc(CC)c1NC(=S)NCc1ccc2c(c1)OCO2	n	18.4µM	n	n	23.1µM	n
CCC(=O)N1CCc2cc(S(=O)(=O)CCC(=O)N3CCN(c4ccc(F)cc4)CC3)ccc21	n	23µM	u	n	21µM	n
Cc1ccnc(Cc2ccccc2)n1	n	n	u	x	n	n
COCc1c(Br)c(C)nc2sc3c(=O)[nH]nnc3c12	n	n	n	x	n	n
O=C(N/C=N/OCc1ccc(Cl)cc1Cl)NOCc1ncc(C(F)(F)F)cc1Cl	n	15µM	u	n	u	n
COC(=O)[C@@]12C[C@@H](CC(=O)NCc3cccc4ccccc34)C(=O)N(Cc3ccccc3)C1=CCC(C)(C)C2	-61	u	x	x	u	x
O=C(Nc1ccccc1NC(=O)c1c(F)c(F)c(F)c(F)c1F)c1c(F)c(F)c(F)c(F)c1F	-107.9	n	n	n	n	n
CC1CN(C(=O)Nc2ccc(C(=O)NCc3cccc(F)c3)cc2)c2ccccc2S1 (stereo unspecified)	x	18µM	x	n	u	x
CCc1ccc(N2CC(C(=O)Nc3ccc(S(=O)(=O)N4CCOCC4)cc3)CC2=O)cc1 (stereo unspecified)	-61	u	n	x	u	n
O=C(N=C1SC2CS(=O)(=O)CC2N1CCc1ccccc1)C1CC1 (stereo unspecified)	n	n	n	n	n	n
Cc1cc(Cn2nc(C(=O)NCc3cccc(Br)c3)cc2-c2ccccc2)on1	-58	u	u	n	u	n
Cc1cc(CNC(=O)COc2ccc(F)cc2Cl)cc(C)c1O	-88	n	u	n	n	n
COc1ccccc1C(=O)NNC1=C(C(=O)C(F)(F)F)CCC1	n	u	n	n	u	n
CCc1ccccc1NC(=O)Cn1nnc(C(=O)NCc2cccs2)c1N	n	3.26µM	n	n	3.66µM	n
COc1cc(C=C2CN(C)C(=O)C2=O)ccc1O	n	n	x	x	n	x
SMILES	IL1B secr inh	TDP1 cell noCPT	ELG1 repair inh	TDP1 inh	TDP1 cell CPT	Giardia kill
Cc1ccc(NS(=O)(=O)c2ccc3nc(-c4ccccc4)[nH]c3c2)c(Cl)c1	x	u	x	n	u	x
C/C(CC(=O)Nc1ccc2c(c1)OCCO2)=N\NC(=O)COc1ccc(Cl)c(C)c1	n	n	n	n	n	n
CC1(C)CC(=O)C2=C(C1)NC(Nc1nc3ccccc3o1)=NC21CCCC1	n	n	u	n	u	n
O=C(c1cccc([N+](=O)[O-])c1)N1CCN(c2ccc(Cl)cc2)CC1	n	14.6µM	n	n	20.6µM	n
O=C(Cc1csc(-c2ccccc2)n1)NCc1cccs1	n	n	n	n	n	n
CCc1nc2ccccc2c(C(=O)OCC(=O)Nc2ccc(NC(C)=O)cc2)c1C	n	21µM	u	n	13µM	n
CN(C)Cc1ccccc1Cc1ccccc1	n	n	n	n	n	n

Bioassay records (PubChem)
